From PubChem BioAssay AID1159580 (chemical genetic matrix, 2015)
About 2,000 (36%) of roughly 5,500 compounds were called active. Roughly 18% stayed inconclusive and do not appear here. No stated cut-off is given here; in the data, active means normalized growth mostly below about 0.91 (no sharp cut-off); inconclusive means no clear call, values can overlap the other calls; inactive means mostly above about 0.92. The list shows a part of the results.

Test: chemical genetic growth profiling, strain panel (AID 1159580);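 further: tested at 20 µM; growth read once vehicle control cultures reached saturation at 30 °C; 1 = growth at the plate median or of vehicle wells; lower values mean less growth of the strain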
Details: growth OD

Measured: normalized growth

Cn1c(=O)c2c(ncn2CCCl)n(C)c1=O
inactive: S. cerevisiae deletion strains, locus YAL013W, strain DEP1, hits give low values 1 | S. cerevisiae deletion strains, locus YBR021W, strain FUR4, hits give low values 0.995 | S. cerevisiae deletion strains, locus YBR229C, strain ROT2, hits give low values 0.997 | S. cerevisiae deletion strains, locus YCL029C, strain bik1, hits give low values 1.03 | S. cerevisiae deletion strains, locus YDL035C, strain GPR1, hits give low values 1 | S. cerevisiae deletion strains, locus YDL074C, strain BRE1, hits give low values 0.999 | S. cerevisiae deletion strains, locus YDL101C, strain DUN1, hits give low values 1.01 | S. cerevisiae deletion strains, locus YDL134C, strain PPH21, hits give low values 1 | S. cerevisiae deletion strains, locus YDL185W, strain tfp1, hits give low values 1.01 | S. cerevisiae deletion strains, locus YDL192W, strain arf1, hits give low values 1.02 | S. cerevisiae deletion strains, locus YDR101C, strain arx1, hits give low values 0.995 | S. cerevisiae deletion strains, locus YDR150W, strain NUM1, hits give low values 0.998 | S. cerevisiae deletion strains, locus YDR162C, strain NBP2, hits give low values 1 | S. cerevisiae deletion strains, locus YDR318W, strain mcm21, hits give low values 1.02 | S. cerevisiae deletion strains, locus YDR388W, hits give low values 1.01 | S. cerevisiae deletion strains, locus YDR502C, strain sam2, hits give low values 1.02 | S. cerevisiae deletion strains, locus YEL061C, strain CIN8, hits give low values 0.998 | S. cerevisiae deletion strains, locus YER110C, hits give low values 1.02 | S. cerevisiae deletion strains, locus YER155C, strain BEM2, hits give low values 0.997 | S. cerevisiae deletion strains, locus YER167W, strain BCK2, hits give low values 1.01 | S. cerevisiae deletion strains, locus YGL078C, strain dbp3, hits give low values 1.02 | S. cerevisiae deletion strains, locus YGL086W, strain mad1, hits give low values 1.01 | S. cerevisiae deletion strains, locus YGL248W, strain PDE1, hits give low values 1 | S. cerevisiae deletion strains, locus YGR078C, strain PAC10, hits give low values 0.975 | S. cerevisiae deletion strains, locus YGR135W, strain pre9, hits give low values 0.995 | S. cerevisiae deletion strains, locus YGR229C, strain SMI1, hits give low values 0.987 | S. cerevisiae deletion strains, locus YGR252W, strain gcn5, hits give low values 1.03 | S. cerevisiae deletion strains, locus YHR030C, strain SLT2, hits give low values 1 | S. cerevisiae deletion strains, locus YHR079C, strain IRE1 (second series), hits give low values 1.02 | S. cerevisiae deletion strains, locus YHR094C, strain hxt1, hits give low values 1.01 | S. cerevisiae deletion strains, locus YHR129C, strain ARP1, hits give low values 1 | S. cerevisiae deletion strains, locus YHR200W, strain rpn10, hits give low values 1.03 | S. cerevisiae deletion strains, locus YIL066C, strain RNR3, hits give low values 1.02 | S. cerevisiae deletion strains, locus YIL073C, strain SPO22, hits give low values 1.08 | S. cerevisiae deletion strains, locus YIL125W, strain kgd1, hits give low values 1.02 | S. cerevisiae deletion strains, locus YIR030C, strain dcg1, hits give low values 1.03 | S. cerevisiae deletion strains, locus YJL095W, strain BCK1, hits give low values 0.992 | S. cerevisiae deletion strains, locus YJL134W, strain LCB3, hits give low values 1.01 | S. cerevisiae deletion strains, locus YJL168C, strain set2, hits give low values 1.02 | S. cerevisiae deletion strains, locus YJL187C, strain SWE1 (second series), hits give low values 1 | S. cerevisiae deletion strains, locus YJR043C, strain POL32, hits give low values 0.998 | S. cerevisiae deletion strains, locus YJR075W, strain HOC1, hits give low values 0.987 | S. cerevisiae deletion strains, locus YKL009W, strain mrt4, hits give low values 1.03 | S. cerevisiae deletion strains, locus YKL068W, hits give low values 1.02 | S. cerevisiae deletion strains, locus YKL085W, strain MDH1 (second series), hits give low values 1.01 | S. cerevisiae deletion strains, locus YKL085W, strain MDH1, hits give low values 1.01 | S. cerevisiae deletion strains, locus YKL190W, strain CNB1, hits give low values 1 | S. cerevisiae deletion strains, locus YKR001C, strain vps1, hits give low values 1.01 | S. cerevisiae deletion strains, locus YLR039C, strain RIC1, hits give low values 1.04 | S. cerevisiae deletion strains, locus YLR058C, strain SHM2, hits give low values 1.01 | S. cerevisiae deletion strains, locus YLR102C, strain apc9, hits give low values 1.03 | S. cerevisiae deletion strains, locus YLR262C, strain YPT6, hits give low values 1.05 | S. cerevisiae deletion strains, locus YLR268W, strain sec22, hits give low values 0.994 | S. cerevisiae deletion strains, locus YLR330W, strain CHS5, hits give low values 1.01 | S. cerevisiae deletion strains, locus YLR342W, strain FKS1 (second series), hits give low values 1.01 | S. cerevisiae deletion strains, locus YLR371W, strain rom2, hits give low values 1.03 | S. cerevisiae deletion strains, locus YLR418C, strain cdc73, hits give low values 0.992 | S. cerevisiae deletion strains, locus YML016C, strain PPZ1, hits give low values 1 | S. cerevisiae deletion strains, locus YML032C, strain rad52, hits give low values 1.03 | S. cerevisiae deletion strains, locus YML124C, strain tub3, hits give low values 1.02 | S. cerevisiae deletion strains, locus YMR078C, strain ctf18, hits give low values 1.02 | S. cerevisiae deletion strains, locus YMR223W, strain ubp8, hits give low values 1.04 | S. cerevisiae deletion strains, locus YMR263W, strain SAP30, hits give low values 0.995 | S. cerevisiae deletion strains, locus YMR307W, strain GAS1, hits give low values 0.996 | S. cerevisiae deletion strains, locus YNL067W, strain RPL9B, hits give low values 1.01 | S. cerevisiae deletion strains, locus YNL128W, strain TEP1, hits give low values 0.999 | S. cerevisiae deletion strains, locus YNL153C, strain GIM3, hits give low values 0.988 | S. cerevisiae deletion strains, locus YNL233W, strain BNI4, hits give low values 0.994 | S. cerevisiae deletion strains, locus YNL250W, strain rad50, hits give low values 1.04 | S. cerevisiae deletion strains, locus YNL271C, strain bni1, hits give low values 1.02 | S. cerevisiae deletion strains, locus YNL298W, strain CLA4, hits give low values 1.03 | S. cerevisiae deletion strains, locus YNL307C, strain MCK1, hits give low values 1.03 | S. cerevisiae deletion strains, locus YNL322C, strain KRE1, hits give low values 1 | S. cerevisiae deletion strains, locus YNR052C, strain pop2, hits give low values 1.04 | S. cerevisiae deletion strains, locus YOL006C, strain TOP1, hits give low values 1.03 | S. cerevisiae deletion strains, locus YOL012C, strain htz1 0.951 | S. cerevisiae deletion strains, locus YOL147C, strain pex11, hits give low values 1.01 | S. cerevisiae deletion strains, locus YOR061W, strain CKA2, hits give low values 1.01 | S. cerevisiae deletion strains, locus YOR069W, strain VPS5, hits give low values 1 | S. cerevisiae deletion strains, locus YOR136W, strain idh2, hits give low values 1.02 | S. cerevisiae deletion strains, locus YOR144C, strain elg1, hits give low values 1.01 | S. cerevisiae deletion strains, locus YOR184W, strain ser1, hits give low values 1.03 | S. cerevisiae deletion strains, locus YOR316C, strain cot1, hits give low values 1.02 | S. cerevisiae deletion strains, locus YPL055C, strain LGE1, hits give low values 0.999 | S. cerevisiae deletion strains, locus YPL241C, strain CIN2, hits give low values 1 | S. cerevisiae deletion strains, locus YPR119W, strain clb2, hits give low values 1.01 | S. cerevisiae deletion strains, locus YPR141C, strain kar3, hits give low values 1.02 | S. cerevisiae deletion strains, locus YPR163C, strain tif3, hits give low values 1.01 | S. cerevisiae deletion strains, locus YPR167C, strain met16, hits give low values 1.02 | S. cerevisiae deletion strains, strain wtn01, hits give low values 0.997 | S. cerevisiae strains, strain wild type, hits give low values 1
